# Results: PubChem BioAssay (NCATS)
# Several values for one entry are separate records, joined by “and”; a condition that tells them apart may be missing. Identical values can stand only once. Records with an inconclusive call do not appear. Where a call stands in place of a potency, no number is given. Activity calls are given as the source filed them. Unless noted, calls follow the shape of the dose curve; as a rule, active = well fitted inhibition curve with a large enough effect; inconclusive = small, poorly fitted or top-dose-only effect; inactive = flat fitted curve, though single readings scatter. Where a SMILES comes first, the peptide text is derived from it. Bridges are numbered along the chain shown (N, C = ends). [ ]: non-standard residue; d: D form. hArg = N=C(N)NCCCC[C@H](N)C(=O)O; Mpa = O=C(O)CCS
# Experiments:
# [1] = molecular target: Peroxisome proliferator-activated receptor gamma (Homo sapiens) (UniProt P37231); assay: qHTS assay for small molecule antagonists of peroxisome proliferator-activated receptor gamma signaling (AID 588537; active = well fitted inhibition curve with a large enough effect in the signal ratio, with a control signal flat, not every such curve was filed as active; the % refers to the signal ratio;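 also: reporter cells co-stimulated with 50 nM rosiglitazone agonist during compound treatment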)
# Procedure, shortened: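 Antagonist mode, beta-lactamase reporter in HEK293; charcoal/dextran FBS 1%; 3000 cells/well, 37 C 6-6.5 h; cpd titration + rosiglitazone 50 nM final, 16 h 37 C; CCF4, 2 h RT; 460/530 nm; Hill fit → IC50, efficacy.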
# [2] = molecular target: Vitamin D3 receptor (Homo sapiens) (UniProt P11473); assay: qHTS assay for small molecule agonists of vitamin D receptor signaling (AID 588543; calls by dose curve)
# Procedure, shortened: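 VDR-UAS-bla HEK293T cells, 2000/well, 2% charcoal-stripped FBS; compound titration 16 h at 37 C; CCF4 beta-lactamase ratio read. Normalized to 50 nM 1-alpha,25-dihydroxyvitamin D3 (100%) and DMSO; Hill fit gives EC50, efficacy.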
# [3] = qHTS assay for small molecule agonists of retinoid X receptor alpha signaling (AID 588544; calls by dose curve); settings: HEK293T RXRa-UAS-bla, beta-lactamase reporter, 18 h; 530 nm emission
# [4] = molecular target: Retinoic acid receptor RXR-alpha (Homo sapiens) (UniProt P19793); assay: as above
# [5] = molecular target: Thyroid hormone receptor beta (Homo sapiens) (UniProt P10828); assay: qHTS assay for small molecule agonists of thyroid hormone receptor beta signaling (AID 588545; calls by dose curve)
# Procedure, shortened: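 Agonist activity was read as beta-lactamase CCF4 fluorescence (405 ex, 460/530 em), scaled between DMSO (0%) and 10 nM T3 (100%), then Hill-fitted for EC50 and efficacy. HEK 293 TR-UAS-bla cells in 2% charcoal/dextran FBS medium were exposed 18 h at 37 C.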
# [6] = qHTS assay for small molecule antagonists of retinoid X receptor alpha signaling (AID 588546; active = well fitted inhibition curve with a large enough effect in the signal ratio, with a control signal flat, not every such curve was filed as active; the % refers to the signal ratio;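 also: cells stimulated with 9-cis-retinoic acid as agonist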); settings: HEK293T RXRa-UAS-bla, beta-lactamase ratio, antagonist mode; measured here: W530 green channel, cytotoxicity proxy
# Procedure, shortened: (§1)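 Beta-lactamase reporter inhibition, read as CCF4 fluorescence ratio (ex 405, em 460/530 nm) after 2 h at RT. HEK293T UAS-bla cells, 2500/well, were stimulated with 9-cis-RA at 500 or 100 nM final alongside test compound for 18 h at 37 C.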
# [7] = molecular target: Retinoic acid receptor RXR-alpha (Homo sapiens) (UniProt P19793); assay: as above; settings: HEK293T RXRa-UAS-bla, beta-lactamase ratio, antagonist mode
# Procedure, shortened: as §1
# [8] = molecular target: Thyroid hormone receptor beta (Homo sapiens) (UniProt P10828); assay: qHTS assay for small molecule antagonists of thyroid hormone receptor beta signaling (AID 588547; active = well fitted inhibition curve with a large enough effect in the signal ratio, with a control signal flat, not every such curve was filed as active; the % refers to the signal ratio;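 also: cells stimulated with 0.4 nM T3 agonist during compound exposure; series mostly up to about 77 µM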); settings: TR-UAS-bla HEK293, beta-lactamase ratio, antagonist mode, 18 h
# Procedure, shortened: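 Inhibition of T3-driven (0.4nM final) beta-lactamase reporter activity was measured over 0.59 nM to 92 uM compound after 18 h at 37 C. The cells were GripTite HEK293 TR-UAS-bla in charcoal/dextran-stripped serum, with CCF4 ratio read-out and IC50 from Hill fits.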
# [9] = molecular target: Luciferin 4-monooxygenase (Photinus pyralis) (UniProt P08659); assay: Biochemical firefly luciferase enzyme assay for NPC (AID 624030);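 also: purified P. pyralis luciferase at 10 nM with luciferin and ATP substrate; series mostly up to about 59 µM; nearly all actives have a fitted effect of over 70% in size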
# Procedure, shortened: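 Direct inhibition of firefly luciferase enzyme (10 nM final, 50 mM Tris Acetate) assessed by luminescence within 5 minutes. Percent activity scaled between DMSO and PTC124 positive control, with concentration-effect curves classified by fit quality and response.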
# [10] = molecular target: Voltage-gated inwardly rectifying potassium channel KCNH2 (Homo sapiens) (UniProt Q12809); assay: qHTS Assay for Small Molecule Inhibitors of the Human hERG Channel Activity (AID 588834);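 also: top concentration of the series differs between compounds; lower thallium flux fluorescence means stronger hERG block; nearly all actives have a fitted effect of over 50% in size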
# Procedure, shortened: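 U2OS cells BacMam-transduced with hERG, 2000 cells/well, compound ~10 min at 37 °C before stimulation buffer. FluxOR thallium flux fluorescence read kinetically on FDSS; decrease indicates block; AC50 from Hill fits.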
# Voltage-gated inwardly rectifying potassium channel KCNH2 (Homo sapiens), sequence (Q12809 whole entry, looked up): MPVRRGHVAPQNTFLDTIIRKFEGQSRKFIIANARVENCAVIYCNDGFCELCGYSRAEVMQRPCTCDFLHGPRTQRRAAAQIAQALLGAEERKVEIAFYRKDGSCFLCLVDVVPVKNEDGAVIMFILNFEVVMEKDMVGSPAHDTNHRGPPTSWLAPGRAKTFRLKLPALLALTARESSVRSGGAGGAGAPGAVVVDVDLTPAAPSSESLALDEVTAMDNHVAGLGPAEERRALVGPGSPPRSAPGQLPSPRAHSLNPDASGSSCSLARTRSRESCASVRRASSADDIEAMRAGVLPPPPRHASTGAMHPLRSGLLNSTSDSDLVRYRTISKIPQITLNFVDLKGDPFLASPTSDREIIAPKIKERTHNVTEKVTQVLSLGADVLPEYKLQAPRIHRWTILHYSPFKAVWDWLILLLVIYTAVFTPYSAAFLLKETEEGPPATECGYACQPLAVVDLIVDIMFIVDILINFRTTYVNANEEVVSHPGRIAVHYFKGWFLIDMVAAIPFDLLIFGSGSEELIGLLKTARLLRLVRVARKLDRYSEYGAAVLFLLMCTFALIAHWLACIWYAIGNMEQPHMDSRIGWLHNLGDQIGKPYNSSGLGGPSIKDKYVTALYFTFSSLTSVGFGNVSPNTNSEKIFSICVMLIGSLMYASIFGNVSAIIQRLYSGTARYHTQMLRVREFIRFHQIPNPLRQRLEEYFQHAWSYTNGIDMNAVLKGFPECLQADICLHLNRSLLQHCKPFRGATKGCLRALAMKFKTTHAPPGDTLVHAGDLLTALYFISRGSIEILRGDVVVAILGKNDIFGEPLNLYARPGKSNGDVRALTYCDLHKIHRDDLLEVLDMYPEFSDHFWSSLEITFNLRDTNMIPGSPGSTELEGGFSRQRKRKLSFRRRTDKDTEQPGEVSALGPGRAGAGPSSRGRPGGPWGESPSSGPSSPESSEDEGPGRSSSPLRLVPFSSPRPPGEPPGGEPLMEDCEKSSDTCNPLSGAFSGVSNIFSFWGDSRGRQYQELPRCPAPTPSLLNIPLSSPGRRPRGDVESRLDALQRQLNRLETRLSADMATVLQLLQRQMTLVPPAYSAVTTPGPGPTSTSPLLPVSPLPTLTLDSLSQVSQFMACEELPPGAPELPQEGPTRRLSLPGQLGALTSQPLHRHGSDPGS
# Thyroid hormone receptor beta (Homo sapiens), sequence (P10828 whole entry, looked up): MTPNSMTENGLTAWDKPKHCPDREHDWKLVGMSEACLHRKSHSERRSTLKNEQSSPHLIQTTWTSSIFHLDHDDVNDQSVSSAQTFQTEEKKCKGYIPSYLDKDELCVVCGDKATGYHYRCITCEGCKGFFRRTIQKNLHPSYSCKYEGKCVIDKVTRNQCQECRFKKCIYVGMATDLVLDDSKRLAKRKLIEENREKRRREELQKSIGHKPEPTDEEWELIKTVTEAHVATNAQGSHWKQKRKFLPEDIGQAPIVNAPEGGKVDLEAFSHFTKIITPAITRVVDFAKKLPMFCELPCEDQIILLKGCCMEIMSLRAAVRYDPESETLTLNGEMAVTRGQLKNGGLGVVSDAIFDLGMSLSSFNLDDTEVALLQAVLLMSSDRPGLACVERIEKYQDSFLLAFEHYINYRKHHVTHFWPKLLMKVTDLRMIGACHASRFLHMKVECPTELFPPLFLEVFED
# Peroxisome proliferator-activated receptor gamma (Homo sapiens), sequence (P37231 whole entry, looked up): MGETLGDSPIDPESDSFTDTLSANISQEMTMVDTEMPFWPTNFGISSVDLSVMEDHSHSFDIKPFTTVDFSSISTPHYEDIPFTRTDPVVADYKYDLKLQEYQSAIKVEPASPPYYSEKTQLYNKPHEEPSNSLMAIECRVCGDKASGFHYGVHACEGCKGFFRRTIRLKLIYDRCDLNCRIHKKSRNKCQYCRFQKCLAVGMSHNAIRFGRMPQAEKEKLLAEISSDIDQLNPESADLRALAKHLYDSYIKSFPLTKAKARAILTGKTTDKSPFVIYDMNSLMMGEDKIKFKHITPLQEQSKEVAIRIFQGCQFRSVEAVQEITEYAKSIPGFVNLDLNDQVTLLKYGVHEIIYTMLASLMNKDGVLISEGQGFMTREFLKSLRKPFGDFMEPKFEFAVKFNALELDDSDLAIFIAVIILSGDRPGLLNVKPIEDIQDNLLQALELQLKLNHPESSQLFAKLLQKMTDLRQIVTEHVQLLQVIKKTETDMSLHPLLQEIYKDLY
# Vitamin D3 receptor (Homo sapiens), sequence (P11473 whole entry, looked up): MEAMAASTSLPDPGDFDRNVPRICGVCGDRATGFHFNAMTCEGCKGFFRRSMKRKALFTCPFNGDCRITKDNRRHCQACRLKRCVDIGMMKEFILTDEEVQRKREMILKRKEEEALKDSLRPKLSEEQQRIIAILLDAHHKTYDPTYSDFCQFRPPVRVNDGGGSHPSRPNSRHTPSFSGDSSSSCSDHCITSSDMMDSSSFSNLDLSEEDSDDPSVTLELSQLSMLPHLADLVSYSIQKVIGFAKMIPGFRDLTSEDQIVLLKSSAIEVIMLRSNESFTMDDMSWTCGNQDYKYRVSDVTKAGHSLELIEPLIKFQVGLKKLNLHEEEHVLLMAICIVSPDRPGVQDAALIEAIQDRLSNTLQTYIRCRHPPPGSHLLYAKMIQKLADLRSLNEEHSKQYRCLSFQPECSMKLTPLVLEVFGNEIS
# Luciferin 4-monooxygenase (Photinus pyralis), sequence (P08659 whole entry, looked up): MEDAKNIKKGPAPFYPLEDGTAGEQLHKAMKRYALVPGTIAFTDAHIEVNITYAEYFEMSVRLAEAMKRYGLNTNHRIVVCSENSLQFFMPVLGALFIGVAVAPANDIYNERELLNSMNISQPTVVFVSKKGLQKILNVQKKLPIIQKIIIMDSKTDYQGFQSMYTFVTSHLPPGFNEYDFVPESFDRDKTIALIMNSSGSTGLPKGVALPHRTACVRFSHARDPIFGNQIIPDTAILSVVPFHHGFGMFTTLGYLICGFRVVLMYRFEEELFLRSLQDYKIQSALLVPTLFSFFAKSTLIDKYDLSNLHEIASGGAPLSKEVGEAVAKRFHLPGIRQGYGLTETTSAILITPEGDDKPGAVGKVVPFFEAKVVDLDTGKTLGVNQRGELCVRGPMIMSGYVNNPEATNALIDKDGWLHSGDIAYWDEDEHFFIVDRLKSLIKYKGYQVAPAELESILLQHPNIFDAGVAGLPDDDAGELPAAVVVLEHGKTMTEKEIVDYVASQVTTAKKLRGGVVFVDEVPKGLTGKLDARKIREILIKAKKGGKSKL
# Retinoic acid receptor RXR-alpha (Homo sapiens), sequence (P19793 whole entry, looked up): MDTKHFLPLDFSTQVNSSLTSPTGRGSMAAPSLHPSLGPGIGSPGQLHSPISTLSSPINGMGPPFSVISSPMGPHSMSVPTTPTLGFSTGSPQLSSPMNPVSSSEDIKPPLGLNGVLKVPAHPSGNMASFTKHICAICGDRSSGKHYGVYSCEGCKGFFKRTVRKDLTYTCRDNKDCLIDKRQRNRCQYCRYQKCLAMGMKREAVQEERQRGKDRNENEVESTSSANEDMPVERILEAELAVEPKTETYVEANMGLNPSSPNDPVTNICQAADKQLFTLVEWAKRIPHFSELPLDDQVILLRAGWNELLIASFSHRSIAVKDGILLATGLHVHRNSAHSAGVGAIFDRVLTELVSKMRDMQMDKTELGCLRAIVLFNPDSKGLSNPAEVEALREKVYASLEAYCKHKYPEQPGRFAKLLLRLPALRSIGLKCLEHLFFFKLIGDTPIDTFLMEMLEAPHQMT
smiles,measurement,setting,value
CCCCCCCCCCCCCCCCCCO,outcome,[1],inactive
same,outcome,[2],inactive
same,max response,[3],-0.452%
same,outcome,[4],inactive
same,outcome,[5],inactive
same,max response,[6],4.76%
same,max response,[7],3.77% (inactive)
same,activity change % (negative = inhibition),[8],3.9% (inactive)
same,Potency,[9],inactive
C/C=C/C(=O)N(CC)c1ccccc1C,Potency,[10],inactive
O=C(c1ccccc1)C(O)c1ccccc1 (stereo not given),outcome,[1],inactive
same,outcome,[2],inactive
same,max response,[3],1.82% and 5.17%
same,outcome,[4],inactive
same,outcome,[5],inactive
same,max response,[6],-8.34%
same,max response,[7],0.509% (inactive)
same,activity change % (negative = inhibition),[8],7.64% (inactive) and -3.28% (inactive)
same,Potency,[10],inactive
same,Potency,[9],inactive
CC1CC(OC(=O)c2ccccc2O)CC(C)(C)C1 (stereo not given),outcome,[5],inactive
same,max response,[6],-9.52%
same,max response,[7],14.2% (inactive)
same,activity change % (negative = inhibition),[8],-8.08% (inactive)
same,Potency,[9],inactive
CC(C)=CCC/C(C)=C/CO,outcome,[1],inactive
same,max response,[3],-9.95%
same,outcome,[4],inactive
same,outcome,[5],inactive
same,max response,[6],-9.74%
same,max response,[7],-1.85% (inactive)
same,activity change % (negative = inhibition),[8],13.2% (inactive)
same,Potency,[10],inactive
same,Potency,[9],inactive
O=C(O)CCCCC1CCSS1 (stereo not given),outcome,[1],inactive
same,outcome,[2],inactive
same,outcome,[5],inactive
same,max response,[6],-14.4%
same,max response,[7],-5.4% (inactive)
same,activity change % (negative = inhibition),[8],1.34% (inactive)
same,Potency,[10],inactive
same,Potency,[9],inactive
O=C1C(c2[nH]c3ccccc3c2O)=Nc2ccccc21,max response,[3],16.9%
same,outcome,[4],inactive
same,outcome,[5],inactive
same,max response,[6],0.17%
same,max response,[7],9.96% (inactive)
same,activity change % (negative = inhibition),[8],0.455% (inactive)
CC(=O)NS(=O)(=O)c1ccc(N)cc1,outcome,[2],inactive
same,max response,[3],-19.7%
same,outcome,[4],inactive
same,outcome,[5],inactive
same,max response,[6],-14.4%
same,max response,[7],16.1% (inactive)
same,activity change % (negative = inhibition),[8],-0.298% (inactive)
same,Potency,[9],inactive
Cc1cccc(Nc2ccccc2C(=O)O)c1C,outcome,[5],inactive
same,Potency,[10],inactive
OC[C@@H](O)[C@@H](O)[C@H](O)[C@H](O)CO,outcome,[1],inactive
same,outcome,[2],inactive
same,max response,[3],-0.766%
same,outcome,[4],inactive
same,outcome,[5],inactive
same,max response,[6],-16.3%
same,max response,[7],13.9% (inactive)
same,activity change % (negative = inhibition),[8],-14.9% (inactive)
same,Potency,[9],inactive
Cc1c(C(=O)NCCO)[n+](=O)c2ccccc2n1[O-],max response,[3],-9.58%
same,outcome,[4],inactive
same,outcome,[5],inactive
same,max response,[6],-9.28%
same,max response,[7],-2.52% (inactive)
same,activity change % (negative = inhibition),[8],-3.26% (inactive)
same,Potency,[10],inactive
same,Potency,[9],inactive
NC(=O)c1ccc([N+](=O)[O-])cc1Cl,Potency,[10],inactive
same,Potency,[9],inactive
O[C@@H]1CO[C@H]2[C@@H]1OC[C@@H]2O,Potency,[10],inactive
same,Potency,[9],inactive
NC(=O)[C@@H]1CSSCCC(=O)N[C@@H](CCCCN=C(N)N)C(=O)NCC(=O)N[C@@H](CC(=O)O)C(=O)N[C@@H](Cc2c[nH]c3ccccc23)C(=O)N2CCC[C@H]2C(=O)N1 ([Mpa][hArg]GDWPC-NH2; disulfide 1-7),Potency,[10],inactive
same,Potency,[9],inactive
COc1ccc(C(=O)N2CCN(CC(=O)N3CCOCC3)CC2)cc1,Potency,[10],inactive
same,Potency,[9],inactive
CCN1CC(CCN2CCOCC2)C(c2ccccc2)(c2ccccc2)C1=O (stereo not given),Potency,[10],inactive
same,Potency,[9],inactive
Cc1c(C)c2c(c(C)c1OC(=O)c1cccnc1)CC[C@@](C)(CCC[C@H](C)CCC[C@H](C)CCCC(C)C)O2,Potency,[10],inactive
same,Potency,[9],inactive
CC(=O)Nc1ccc(OCCOCCOc2ccc(NC(C)=O)cc2)cc1,Potency,[10],inactive
same,Potency,[9],inactive
CC[N+](C)(CC)CCOC(=O)C1c2ccccc2Oc2ccccc21,Potency,[10],inactive
same,Potency,[9],inactive
CCN(CC)S(=O)(=O)c1ccc(C(=O)O)cc1,Potency,[10],inactive
same,Potency,[9],inactive
Nc1ccncc1N,Potency,[10],inactive
same,Potency,[9],inactive
O=C(Cn1ccnc1[N+](=O)[O-])NCCO,Potency,[10],inactive
same,Potency,[9],inactive
CCCNC(C)(C)COC(=O)c1ccccc1,Potency,[10],inactive
same,Potency,[9],inactive
CCN(CC)CCc1nc(-c2ccccc2)no1,Potency,[10],inactive
same,Potency,[9],inactive
Cc1onc(-c2ccccc2)c1-c1ccc(S(N)(=O)=O)cc1,Potency,[10],inactive
same,Potency,[9],inactive
CCOC(N)=O,Potency,[10],inactive
same,Potency,[9],inactive
